According to PubChem BioAssay (NCATS):
Values without a mark were called inactive. Records with an inconclusive call do not appear. Active and inactive are the calls of the source. Unless noted, the call rests on the fitted dose curve; in most records, active means well fitted curve in either direction with a large enough effect (not every such curve was filed as active); inconclusive means small, poorly fitted or top-dose-only effect, or another doubt; inactive means flat fitted curve, though single readings scatter.

Experiments:
[1] = target: Lysosomal acid glucosylceramidase (Homo sapiens) (UniProt P04062); assay: Glucocerebrosidase-p2 (AID 348; in the data active means potency below about 10 µM; further: potency means the concentration at half of the fitted maximal effect); conditions: purified GBA, blue fluorogenic substrate, 40 min
Lysosomal acid glucosylceramidase (Homo sapiens), sequence (P04062 whole entry, looked up): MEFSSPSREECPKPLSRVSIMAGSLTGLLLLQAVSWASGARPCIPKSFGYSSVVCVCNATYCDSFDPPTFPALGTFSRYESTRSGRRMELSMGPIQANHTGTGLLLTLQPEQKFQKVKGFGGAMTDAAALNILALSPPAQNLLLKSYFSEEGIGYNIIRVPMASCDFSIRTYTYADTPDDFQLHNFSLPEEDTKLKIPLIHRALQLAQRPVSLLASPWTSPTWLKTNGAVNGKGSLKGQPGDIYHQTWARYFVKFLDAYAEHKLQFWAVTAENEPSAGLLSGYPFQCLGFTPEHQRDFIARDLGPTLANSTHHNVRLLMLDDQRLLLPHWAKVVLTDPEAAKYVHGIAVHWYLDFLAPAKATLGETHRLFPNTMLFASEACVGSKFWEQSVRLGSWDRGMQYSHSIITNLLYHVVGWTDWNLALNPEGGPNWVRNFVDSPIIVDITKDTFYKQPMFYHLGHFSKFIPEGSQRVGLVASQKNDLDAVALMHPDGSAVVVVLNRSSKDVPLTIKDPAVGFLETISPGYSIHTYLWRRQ
How it was run: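 Compounds titrated from 0.6 nM upwards against 0.2 nM enzyme in pH 5.9 citric acid/KH2PO4, taurocholate, tween-20; blue fluorogenic substrate 80 uM, 40 min room temperature, stopped and read Ex 365/Em 440 for AC50.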

[2] = NFAT Signaling Pathway (AID 444); conditions: Jurkat NFAT-bla M1, carbachol, beta-lactamase ratio, 5 h; at 7.69 µM (top of the series) unless noted;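 further: carbachol stimulus at about its EC50 of 1 µM final; on the % scale 0 is the no-effect control and ±100 the full control effect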
How it was run: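 Read-out: CCF4 FRET ratio (460 nm/530 nm) after 1 h RT dye loading, used for %activity and AC50 from titration series. Cells: Jurkat NFAT-β-lactamase/M1 line, treated with compound plus 1 uM carbachol for 5 h, 37 °C.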

[3] = Stat Signaling Pathway (AID 446); conditions: ME-180 SIE beta-lactamase reporter, IL-6 stimulated, 5 h; at 7.69 µM (top of the series) unless noted;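 further: ME-180 cervical cancer cells given 40 pM IL-6 alongside compound; SIE-controlled beta-lactamase reporter measured as 460/530 nm FRET emission ratio; on the % scale 0 is the no-effect control and ±100 the full control effect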
How it was run: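 IL-6/STAT signaling read in ME-180 cells via an SIE beta-lactamase reporter. Stimulus was 40 pM IL-6 (its AC50) for 5 hrs, so both activation and inhibition register.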

[4] = target: Glucocorticoid receptor (Homo sapiens) (UniProt P04150); assay: GR-EFC Redistribution (AID 451; calls by dose curve; further: potency means the concentration at half of the fitted maximal effect); conditions: CHO-K1 GR-EFC translocation, beta-gal luminescence, 2 h
Glucocorticoid receptor (Homo sapiens), sequence (P04150 whole entry, looked up, the tested form may be a part): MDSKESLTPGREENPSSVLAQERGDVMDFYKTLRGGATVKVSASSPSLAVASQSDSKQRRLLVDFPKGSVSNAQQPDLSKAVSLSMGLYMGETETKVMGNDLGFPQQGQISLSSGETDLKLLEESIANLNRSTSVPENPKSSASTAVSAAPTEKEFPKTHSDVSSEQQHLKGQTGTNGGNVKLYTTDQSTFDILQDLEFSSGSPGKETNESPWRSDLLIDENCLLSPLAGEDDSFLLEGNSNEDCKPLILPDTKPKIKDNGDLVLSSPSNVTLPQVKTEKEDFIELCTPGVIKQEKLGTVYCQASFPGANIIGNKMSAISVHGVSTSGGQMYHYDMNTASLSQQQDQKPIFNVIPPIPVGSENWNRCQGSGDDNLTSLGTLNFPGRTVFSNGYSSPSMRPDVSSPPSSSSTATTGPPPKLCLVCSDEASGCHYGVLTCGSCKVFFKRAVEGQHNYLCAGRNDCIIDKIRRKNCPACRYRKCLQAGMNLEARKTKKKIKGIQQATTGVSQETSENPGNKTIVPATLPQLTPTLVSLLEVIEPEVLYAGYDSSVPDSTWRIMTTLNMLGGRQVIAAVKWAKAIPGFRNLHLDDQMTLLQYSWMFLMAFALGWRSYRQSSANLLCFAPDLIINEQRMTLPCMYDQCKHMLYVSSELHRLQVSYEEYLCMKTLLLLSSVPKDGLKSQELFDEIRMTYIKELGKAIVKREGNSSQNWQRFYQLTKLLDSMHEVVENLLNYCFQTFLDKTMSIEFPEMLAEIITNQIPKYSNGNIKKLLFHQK
How it was run: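 Translocation of GR-ED fusion to nuclear EA restores b-gal, read by luminescence after 1 h room-temperature detection. Engineered CHO-K1 biosensor cells, 1,000/well, exposed 2 h at 37 C to titrations up to 46 uM final.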

[5] = target: Mitogen-activated protein kinase 10 (Mus musculus) (UniProt Q61831); assay: JNK3 AlphaScreen Assay (AID 530); conditions: JNK3 lysate, c-Jun phosphorylation; series mostly up to 57.1 µM;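 further: kinase came from lysate of stimulated human HepG2 cells; signal reports phosphorylation of biotinylated GST-cJun 1-79 at Ser73 with 10 µM ATP; on the % scale 0 is the no-effect control and ±100 the full control effect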
How it was run: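 Room-temperature AlphaScreen kinase assay; pre-activated HepG2 lysate as JNK3 source, biotin-GST-cJun(1-79) substrate, 10 uM ATP, compound 15 min preincubation.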

[6] = target: 3',5'-cyclic-AMP phosphodiesterase 4B (Homo sapiens) (UniProt Q07343); assay: qHTS Assay for Inhibitors of PDE-IV (AID 607; active means well fitted activation curve with a large enough effect in the main read-out, with a control signal flat, not every such curve was filed as active; further: % of control where 0% means no effect); conditions: HEK293 ACTOne CNG channel cells, membrane potential fluorescence; series mostly up to 22.9 µM
3',5'-cyclic-AMP phosphodiesterase 4B (Homo sapiens), sequence (Q07343 whole entry, looked up): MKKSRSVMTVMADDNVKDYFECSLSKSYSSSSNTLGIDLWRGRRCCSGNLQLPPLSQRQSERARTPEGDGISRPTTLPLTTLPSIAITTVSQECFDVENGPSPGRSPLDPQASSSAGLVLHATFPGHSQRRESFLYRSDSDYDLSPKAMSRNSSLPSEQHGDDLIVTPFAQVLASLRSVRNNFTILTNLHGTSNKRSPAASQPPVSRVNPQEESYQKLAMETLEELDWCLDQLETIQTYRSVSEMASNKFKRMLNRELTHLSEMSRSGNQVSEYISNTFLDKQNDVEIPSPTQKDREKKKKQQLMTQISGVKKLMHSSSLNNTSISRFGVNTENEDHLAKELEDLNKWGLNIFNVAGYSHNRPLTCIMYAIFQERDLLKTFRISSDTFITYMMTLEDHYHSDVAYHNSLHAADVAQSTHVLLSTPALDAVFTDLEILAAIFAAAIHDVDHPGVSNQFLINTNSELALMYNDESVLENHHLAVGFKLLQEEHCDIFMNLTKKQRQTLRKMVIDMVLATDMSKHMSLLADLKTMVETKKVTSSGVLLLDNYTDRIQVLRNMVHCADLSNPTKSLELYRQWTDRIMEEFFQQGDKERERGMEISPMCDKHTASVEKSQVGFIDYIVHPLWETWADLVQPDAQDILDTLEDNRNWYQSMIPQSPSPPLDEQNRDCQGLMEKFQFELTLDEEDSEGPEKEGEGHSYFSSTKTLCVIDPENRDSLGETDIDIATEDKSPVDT
How it was run: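 Live HEK293 cells with a modified cyclic nucleotide-gated (CNG) channel report intracellular cAMP via membrane-potential dye fluorescence (ex 535/em 590 nm). Endogenous PDE-IV was targeted. Compounds were tested at up to 22.9 uM final; RO 20-1724 100 uM served as control.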

[7] = target: Cytochrome P450 3A4 (Homo sapiens) (UniProt P08684); assay: qHTS Assay for Activators of Cytochrome P450 3A4 (AID 885; active means well fitted curve in the direction sought with a large enough effect; an effect the other way counts as inactive or inconclusive; further: nearly all actives have a fitted effect of over 65% in size; further: potency means the concentration at half of the fitted maximal effect); conditions: recombinant CYP3A4, Luciferin-PPXE luminescence, 60 min; series mostly up to 57.1 µM
Cytochrome P450 3A4 (Homo sapiens), sequence (P08684 whole entry, looked up): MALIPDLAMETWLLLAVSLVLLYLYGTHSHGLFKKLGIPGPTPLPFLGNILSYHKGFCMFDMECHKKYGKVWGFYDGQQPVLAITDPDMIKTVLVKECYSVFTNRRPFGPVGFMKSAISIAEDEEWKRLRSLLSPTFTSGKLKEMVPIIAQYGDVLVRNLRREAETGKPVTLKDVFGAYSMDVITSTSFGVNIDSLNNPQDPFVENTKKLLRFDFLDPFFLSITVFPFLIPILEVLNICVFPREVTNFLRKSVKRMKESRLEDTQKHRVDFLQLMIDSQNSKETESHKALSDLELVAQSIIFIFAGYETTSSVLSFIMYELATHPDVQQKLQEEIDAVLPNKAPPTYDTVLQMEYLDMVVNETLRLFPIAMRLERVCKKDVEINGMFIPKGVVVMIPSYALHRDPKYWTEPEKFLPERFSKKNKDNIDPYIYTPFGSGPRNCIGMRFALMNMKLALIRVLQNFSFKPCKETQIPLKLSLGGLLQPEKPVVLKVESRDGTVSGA
How it was run: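 Quantitative HTS format: compounds preincubated with 20nM human CYP3A4 and Luciferin-PPXE substrate at KM, reaction started by NADPH regeneration, stopped after 60 min, luciferase luminescence read 20 min later.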

[8] = Primary qHTS for small molecule stabilizers of the endoplasmic reticulum resident proteome: Secreted ER Calcium Modulated Protein (SERCaMP) assay (AID 1508630; active means well fitted curve in the direction sought with a large enough effect; an effect the other way counts as inactive or inconclusive; further: on the % scale 0 is the no-effect control and ±100 the full control effect); conditions: SH-SY5Y GLuc-SERCaMP (Gaussia luciferase released on ER calcium loss) secretion, thapsigargin, luminescence; series mostly up to 38.4 µM
How it was run: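 GLuc-SERCaMP-expressing SH-SY5Y cells, pretreated 16 h with compound, are challenged with thapsigargin to empty ER calcium stores; after 4 h, coelenterazine is added directly to the medium and luminescence is imaged.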

[9] = AP1 Signaling Pathway (AID 357); conditions: ME-180 (cervical carcinoma) AP-1-bla reporter, EGF-induced, beta-lactamase ratio, 5 h; at 7.69 µM (top of the series) unless noted
How it was run: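 Beta-lactamase reporter under AP-1 response element, ME-180 background. Stimulus: EC50 EGF. Compound exposure 5 h, 37 °C. Detection: CCF4, 2.5 h RT, 460/530 nm. Values: AC50 from titration.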

[10] = target: Cytochrome P450 1A2 (Homo sapiens) (UniProt P05177); assay: p450-cyp1a2 (AID 410; calls by dose curve; further: potency means the concentration at half of the fitted maximal effect;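 on activity change, negative = inhibition: -100% = full effect of reference inhibitor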); conditions: recombinant CYP1A2, luciferin-ME demethylation, luminescence; series mostly up to 57 µM
Cytochrome P450 1A2 (Homo sapiens), sequence (P05177 whole entry, looked up): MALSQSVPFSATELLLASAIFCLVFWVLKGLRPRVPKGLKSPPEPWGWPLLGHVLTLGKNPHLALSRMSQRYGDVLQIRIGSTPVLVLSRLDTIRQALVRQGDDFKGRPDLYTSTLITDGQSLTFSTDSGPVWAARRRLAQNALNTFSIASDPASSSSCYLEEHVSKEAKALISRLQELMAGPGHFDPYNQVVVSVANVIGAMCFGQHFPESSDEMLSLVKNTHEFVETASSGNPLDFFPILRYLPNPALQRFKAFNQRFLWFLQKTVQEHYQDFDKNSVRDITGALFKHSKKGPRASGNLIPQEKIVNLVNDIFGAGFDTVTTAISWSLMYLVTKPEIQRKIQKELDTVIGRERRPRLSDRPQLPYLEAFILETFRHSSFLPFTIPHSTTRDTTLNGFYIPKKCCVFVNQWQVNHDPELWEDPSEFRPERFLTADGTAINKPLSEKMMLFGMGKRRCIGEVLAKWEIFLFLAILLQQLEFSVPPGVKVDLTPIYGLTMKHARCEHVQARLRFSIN
How it was run: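 Human CYP1A2 (20nM) demethylated Luciferin-ME at its Km (100uM) in 100mM KPO4. After 10 min compound preincubation, NADPH regeneration ran the reaction 60 min at room temperature. Luciferin was read by luminescence, normalized to 57 uM furafylline.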

[11] = target: Glucocorticoid receptor (Homo sapiens) (UniProt P04150); assay: GR-GFP Redistribution (AID 450;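 active means compounds whose dose series gives a full or clear partial fitted curve of increased nuclear translocation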; further: potency means the concentration at half of the fitted maximal effect); conditions: U2OS GR-GFP nuclear translocation, laser cytometry, 2 h
[12] = target: Ubiquitin carboxyl-terminal hydrolase 1 (Homo sapiens) (UniProt O94782); assay: Inhibitors of USP1/UAF1: Pilot qHTS (AID 504865; active means well fitted curve in the direction sought with a large enough effect; an effect the other way counts as inactive or inconclusive;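 further: rhodamine fluorescence freed from ubiquitin-rhodamine substrate followed over time; top concentration of the series differs between compounds; on the % scale 0 is the no-effect control and ±100 the full control effect; nearly all actives have a fitted effect of over 35% in size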); conditions: purified USP1/UAF1, Ub-rhodamine cleavage fluorescence; series mostly up to 54.9 µM
Ubiquitin carboxyl-terminal hydrolase 1 (Homo sapiens), sequence (O94782 whole entry, looked up): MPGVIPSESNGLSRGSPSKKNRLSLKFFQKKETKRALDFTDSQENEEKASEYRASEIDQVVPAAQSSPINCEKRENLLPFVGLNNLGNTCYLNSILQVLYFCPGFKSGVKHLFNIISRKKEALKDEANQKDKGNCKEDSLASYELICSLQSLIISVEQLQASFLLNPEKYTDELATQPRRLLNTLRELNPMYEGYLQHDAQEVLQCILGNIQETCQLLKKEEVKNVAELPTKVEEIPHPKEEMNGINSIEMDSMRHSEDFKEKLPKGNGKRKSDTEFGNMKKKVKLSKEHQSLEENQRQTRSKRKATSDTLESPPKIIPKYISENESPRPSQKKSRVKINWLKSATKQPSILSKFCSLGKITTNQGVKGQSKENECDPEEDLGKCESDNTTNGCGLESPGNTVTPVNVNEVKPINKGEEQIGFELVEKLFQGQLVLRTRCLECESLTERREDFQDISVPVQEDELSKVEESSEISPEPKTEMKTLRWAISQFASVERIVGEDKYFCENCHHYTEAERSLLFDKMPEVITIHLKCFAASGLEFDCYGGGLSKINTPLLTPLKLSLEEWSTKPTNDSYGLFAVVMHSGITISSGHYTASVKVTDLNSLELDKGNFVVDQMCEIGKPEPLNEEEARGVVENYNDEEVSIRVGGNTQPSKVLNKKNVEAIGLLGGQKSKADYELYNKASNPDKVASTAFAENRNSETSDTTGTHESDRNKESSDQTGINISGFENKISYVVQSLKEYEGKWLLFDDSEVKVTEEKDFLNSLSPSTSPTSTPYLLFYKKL
How it was run: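 USP1/UAF1 complex (1nM) preincubated with compound 15 min at room temperature, then Ub-Rho substrate (150nM final) added. Fluorescence read kinetically at 480/540 nm, 6 reads every 60 seconds. Buffer: 50mM HEPES pH 7.8, 0.5mM EDTA, 0.1 mg/ml BSA, 1mM TCEP, 0.01% Tween-20.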

[13] = target: Cytochrome P450 3A4 (Homo sapiens) (UniProt P08684); assay: qHTS Assay for Inhibitors and Substrates of Cytochrome P450 3A4 (AID 884; active means well fitted curve in the direction sought with a large enough effect; an effect the other way counts as inactive or inconclusive; further: on the % scale 0 is the no-effect control and ±100 the full control effect; nearly all actives have a fitted effect of over 50% in size); conditions: recombinant CYP3A4, Luciferin-PPXE luminescence; series mostly up to 57.1 µM
How it was run: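 20 nM human CYP3A4 with 25 uM Luciferin-PPXE (at KM) in 200 mM KPO4, preincubated 10 min with compound; NADPH regeneration started a 60 min RT reaction. Luciferin detected by luminescence, normalized to 57 uM ketoconazole as full inhibition.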

Row | SMILES | Potency [1] | activity change, negative = inhibition [2] | activity, negative = inhibition [3] | Potency [4] | Potency [5] | Potency [6] | Potency [7] | outcome [8] | activity change, negative = inhibition [9] | Potency [10] | Potency [11] | Potency [12] | Potency [13]
1 | CS(=O)(=O)N1CCC2(CC1)CN(c1ncccn1)C2 | > 11.4 µM | -5.62% | 6.56% | > 46 µM | inactive | inactive | inactive | inactive | – | – | – | – | –
2 | O=C(c1cnccn1)N1CCC2(CCCN(Cc3ccncc3)C2)CC1 | – | – | 6.38% | > 46 µM | inactive | inactive | – | inactive | -12.8% | – | – | – | –
3 | O=C(c1ccco1)N1CCC[C@@]2(CCN(c3cccc(-c4ccccc4)c3)C2)C1 | – | -22.9% | 3.03% | > 46 µM | – | – | – | inactive | -1.52% | 15.8 µM (active) | – | – | –
4 | CC(C)CN1CCCC2(CCN(C(=O)c3ccco3)CC2)C1 | – | – | 2.64% | > 46 µM | inactive | inactive | inactive | inactive | -0.809% | – | – | – | –
5 | CCNc1ncc2nc(-c3cccc(C#N)c3)c(=O)n(Cc3cccc(OC)c3)c2n1 | – | -14.9% | -8.97% | > 46 µM | inactive | inactive | – | inactive | -6.16% | – | > 9.22 µM | inactive | –
6 | O=C(Nc1ccccc1)N1CCCC2(CCN(C(=O)c3csnn3)CC2)C1 | > 11.4 µM | -7.97% | -7.07% | > 46 µM | inactive | inactive | inactive | inactive | – | – | – | – | –
7 | O=S(=O)(c1ccccc1)N1CCC2(CCCN(Cc3cc(C(F)(F)F)cc(C(F)(F)F)c3)C2)CC1 | > 11.4 µM | – | 5.03% | > 46 µM | inactive | inactive | – | inactive | – | – | – | – | –
8 | O=C(Nc1cccc(F)c1)N1CCCC2(CCN(C(=O)c3cccc(F)c3)CC2)C1 | > 11.4 µM | – | -9.43% | > 46 µM | inactive | – | – | inactive | – | – | – | – | –
9 | COc1ncc2nc(C)c(=O)n(CCC#N)c2n1 | > 11.4 µM | -6.19% | -5.09% | > 46 µM | inactive | inactive | – | inactive | – | – | > 9.22 µM | – | –
10 | O=C(c1cnccn1)N1CCC2(CCCN(c3ccccn3)C2)CC1 | – | – | 1.23% | > 46 µM | inactive | inactive | inactive | inactive | -13% | inactive | – | – | –
11 | COc1ccc(Oc2ncc3nc(-c4ccccc4)c(=O)n(Cc4cccs4)c3n2)cc1 | – | -1.01% | -3.78% | > 46 µM | inactive | inactive | – | inactive | -8.46% | – | > 9.22 µM | – | –
12 | COCCn1c(=O)c(-c2ccc(Cl)cc2)nc2cnc(Oc3ccc(OC)cc3)nc21 | – | -1.47% | -2.62% | > 46 µM | inactive | inactive | – | inactive | -18.1% | – | > 9.22 µM | – | –
13 | COc1cccc(Cn2c(=O)c(C)nc3cnc(N4CCOCC4)nc32)c1 | – | 2.68% | -1.29% | > 46 µM | inactive | – | – | inactive | -24.9% | – | > 9.22 µM | – | –
14 | COc1ccc(C(=O)N2CCC3(CCN(C(=O)Nc4cccc(C#N)c4)CC3)CC2)cc1 | > 11.4 µM | – | -23.9% | > 46 µM | – | – | – | inactive | – | – | – | – | –
15 | CCNc1ncc2nc(-c3cc(F)cc(F)c3)c(=O)n(-c3ccccc3)c2n1 | > 11.4 µM | – | – | > 46 µM | inactive | – | inactive | inactive | – | – | > 9.22 µM | – | –
16 | COc1ccc(-c2nc3cnc(N4CCOCC4)nc3n(CCC#N)c2=O)cc1 | – | 2.6% | 16.9% | > 46 µM | inactive | inactive | – | inactive | 3.37% | 3.16 µM (active) | > 9.22 µM | – | –
17 | COc1ccc(NC(=O)N2CCC3(CC2)CCN(C(=O)c2cccc(F)c2)CC3)cc1 | – | 8.11% | 0.897% | > 46 µM | inactive | inactive | 12.6 µM (active) | inactive | -4.05% | inactive | – | – | inactive
